An excerpt weighted towards active compounds, which were near 2.7% of everything screened.
rCAG binder – molecules binding r(CAG) RNA repeats; r(CAG) RNA repeat, TO-PRO-1 dye displacement fluorescence; inhibition, % at 3 µM; hit rate 1.3% among 370,000;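 active = inhibition above the plate cutoff, the mean of all test compounds on that plate plus 3 SD, cut at about 35% in these data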;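 note: 0% = DMSO alone and 100% = 100 µM mitoxantrone as full dye displacement; higher means more dye released from RNA so lower well fluorescence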
MsrA act – activators of bovine methionine sulfoxide reductase A. purified bovine MsrA, absorbance read-out. activation, % at 10.6 µM. hit rate 0.3% among 360,000; in the data active = activation above about 7.5%;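 note: 0% = vehicle and 100% = reference activator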
MsrA inh – inhibitors of bovine MsrA | purified bovine MsrA, absorbance read-out | inhibition, % at 15.5 µM | hit rate 0.75% among 360,000; in the data active = inhibition above about 4.5%;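 note: 0% = vehicle wells with enzyme and 100% = reference inhibitor wells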
NadD inh – blocks S. aureus nicotinate mononucleotide adenylyltransferase | hit rate 0.78% among 360,000 | inhibition, % at 20 µM | purified NadD enzyme, colorimetric absorbance read-out; in the data active = inhibition above about 26%
MsrA activ conf – bovine methionine sulfoxide reductase A activation confirmed | purified bovine MsrA, absorbance read-out | activation, % at 10.6 µM | shares compounds with MsrA act | AID 602270 | hit rate 12% among 1,000; in the data active = activation above about 4%;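 note: enzyme coupled to thioredoxin and thioredoxin reductase with NADPH; 0% = vehicle wells and 100% = reference activator wells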
Numbers without * were called inactive; . = not tested or not shown.

SMILES	rCAG binder	MsrA act	MsrA inh	NadD inh	MsrA activ conf
Cc1nnc(N/N=C/c2ccccc2O)n1N	-4	8.8*	0	9	-1
O=C(C[n+]1cc(-c2ccccc2)n2c1CCC2)c1cccs1	3	8.9*	2	-2	0
CCOC(=O)c1[nH]c2ccc(F)cc2c1NC(=O)CN1CCN(C/C=C/c2ccccc2)CC1	-4	10*	0	1	-1
Cc1ccc(S(=O)(=O)Nc2cccc3cccnc23)cc1	-3	11*	-1	1	-2
COC(=O)c1ccc(Nc2nc3ccc(C)cc3n3cnnc23)cc1	2	-1	1	-4	.
O=C1C(=O)c2c(ccc3ccccc23)-c2ccccc21	4	12*	0	6	8.2*
CCOC(=O)C1=CC[C@@H](c2cccc(C)c2)N(S(=O)(=O)c2ccc(C)cc2)[C@H]1C(=O)OCC	-2	9.9*	0	-10	1
CCOc1ccc(-n2ccnc2)nn1	1	8.1*	0	-6	-3
COc1ccc(CCN(C)C(=O)CSc2nnc(C3CC3)n2N)cc1OC	-4	-2	1	-2	.
Cc1occc1C(=O)NNS(=O)(=O)c1ccc([N+](=O)[O-])cc1	3	-2	0	-14	.
CCOc1ccc(C(=O)NC2CCN(C(=O)NCc3ccccc3)CC2)cc1	-6	9.6*	0	0	-1
O=C(COC(=O)CCSc1ccccc1)Nc1ccccc1Br	0	-3	1	-10	.
Cc1ccc(S(=O)(=O)NC(c2ccccc2)C(C)C(=O)n2nc(C)cc2C)cc1 (centres undefined)	0	8.1*	0	-4	1
CC(=O)N1[C@@H](CO)[C@@H](c2ccc(-c3cccc(F)c3)cc2)[C@@H]1CNCC1CCC1	5	.	.	.	.
NCCCCCc1nnc(SCc2ccc(Cl)c(Cl)c2)o1	9	8.3*	0	-6	1
O=C(NC(=S)NCCO)c1cn(-c2ccccc2)nc1-c1ccccc1	0	-5	1	-5	.
Cc1cc(C)c2c(-n3cccc3)c(C(=O)NNS(=O)(=O)c3ccc(Br)cc3)sc2n1	32	8.5*	1	21	-2
COc1cc(C(=O)Oc2cc(C)cc(C)c2)cc(OC)c1OC	-3	8.8*	0	-7	-3
CC(O)(c1cccnc1)c1nc(-c2ccc3ccccc3c2)cs1 (centres undefined)	5	-1	0	0	.
COc1ccc(N2CCN(Cc3cc4c(cc3O)CCC4)CC2)cc1	-8	14*	1	-10	0
Cc1cc(C(=O)Nc2ccc3c(c2)CCC3)ccc1[N+](=O)[O-]	0	-2	1	-7	.
CCc1nn(CC(=O)NCCCN2CCOCC2)c(=O)c2cc3sccc3n12	-2	0	2	-1	.
Cc1cc(=S)[nH]c(=S)[nH]1	-3	10*	1	-2	8.2*
CC(C(=O)N1CCCCC1)n1ncn2cccc2c1=O (centres undefined)	3	20*	0	-4	0
Cc1nnc(SCC(=O)Nc2nsc(-c3ccccc3)n2)s1	-2	-1	1	-8	.
SMILES	rCAG binder	MsrA act	MsrA inh	NadD inh	MsrA activ conf
O=C(COc1ccccc1Cl)c1ccc2c(c1)CCCC2	0	8.3*	-1	4	-3
Cc1ccc(C(=O)Nc2ccc(N3CCN(C(=O)c4cccs4)CC3)cc2)c(Cl)c1	-1	-2	-1	8	.
CC1CCN(CCCNC(=O)c2cn(C)c3ccc(S(=O)(=O)N4CCCC4)cc3c2=O)CC1	1	7.9*	3	1	0
O=C(CCNS(=O)(=O)c1cccc2nonc12)Nc1ccc(Cl)cc1	3	13*	0	-7	1
Cc1noc(C)c1NC(=O)N(C)C[C@H]1Oc2ccc(NC(=O)c3ccncc3)cc2C(=O)N([C@H](C)CO)C[C@@H]1C	0	-2	-1	0	.
O=C(c1ccccc1)N1CCN(C(=O)c2cc3ccccc3o2)CC1	4	7.7*	-1	-6	-1
Cc1cc(=O)oc2cc(NC(=O)c3ccccc3C(=O)O)ccc12	-1	-7	4	-1	.
O=c1[nH]c(=S)[nH]c2c1C(c1ccc(F)cc1)OC(CCC(F)(F)F)C2 (centres undefined)	5	-1	1	-2	.
CC(C)CCN1CCC(CN2C(=O)C(=O)NC[C@@H]2CC(C)C)CC1	0	12*	1	-7	1
CCCCN1CC(N2CCN(Cc3ccccc3)CC2)CS1(=O)=O (centres undefined)	1	-2	0	-5	.
Oc1ccccc1-n1nc2ccc3nonc3c2n1	0	-5	0	-8	.
CC(=O)NC(Cc1ccccc1C)C(=O)NC1CCN(c2nnnn2-c2ccccc2)CC1 (centres undefined)	-4	12*	1	-3	-1
Cn1c(SCCOc2ccccc2Cl)nnc1-c1ccncc1	-4	8.5*	-2	-4	0
CC(C)(C)c1ccc(NC(=O)c2ccccc2)c([N+](=O)[O-])c1	4	-2	2	0	.
CCOC(=O)C1=C(C)N=c2s/c(=C\c3ccc(C(=O)O)cc3)c(=O)n2C1c1ccc(OC)cc1OC (centres undefined)	9	-4	0	10	.
O=Nc1ccc(NOC(=O)c2ccccc2Br)cc1	2	10*	2	-4	-1
COc1ccccc1CNC(=O)C(=O)NCC1CCCN1S(=O)(=O)c1cc(C)ccc1C (centres undefined)	2	-2	-1	-2	.
O=C(CN1CCN(S(=O)(=O)/C=C/c2ccccc2)CC1)Nc1ccccc1N1CCOCC1	-1	0	1	0	.
O=[N+]([O-])c1cc([N+](=O)[O-])c(Oc2ccc(F)cc2)cc1NN1CCCCC1	2	-1	0	-9	.
Cc1ccc(S(=O)(=O)Nc2ccc(-c3csc(-c4ccccc4)n3)cc2)cc1	28	-6	1	4	.
O=C(O)C1C(c2ccccc2)=C1c1ccc(Br)cc1 (centres undefined)	3	-2	3	-2	.
COc1ccc(NC(=O)COC(=O)Cc2coc3cc(OC)ccc23)c(OC)c1	2	8.0*	0	-5	-1
CCc1nc2sccc2c(=O)n1N	-1	-13	1	-1	.
CCN1CCN(C(=O)c2ccc3c(=O)n(C4CCCC4)c(=S)[nH]c3c2)CC1	-6	8.8*	1	-2	0
COc1ccc(-c2csc(C(C)(O)c3cccc(F)c3)n2)cc1OC (centres undefined)	1	-6	-2	-9	.
C/C=C\C=C/C(=O)Nc1cccc(C2=NOC3(C2)C[C@H](C(N)=O)N(C(=O)CC)C3)c1 (some centres undefined)	15	-4	2	-8	.
Cc1cccc(NC(=O)c2c(C)cc(=O)oc2C)n1	1	14*	0	4	0
Cc1cccc(NNC(=S)Nc2c(C)cccc2C)c1	-1	8.0*	1	-3	1
O=C(Nc1ccc2c(c1)OCCO2)C(c1cc2ccccc2o1)N1CCN(C/C=C/c2ccccc2)CC1 (centres undefined)	6	16*	0	12	-2
O=C1C=C(OCCCl)CC(c2cccc(Cl)c2)O1 (centres undefined)	1	.	0	.	.
